Sfp PPTase inh: Sfp phosphopantetheinyl transferase inhibition; Biochemical Sfp PPTase activity, qHTS; Q9F4F7; Potency, µM, most hits filed as inhibitors; 3.5% of 310,000 active;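 further: the enzyme is Sfp with the accession as filed and its product quenches rhodamine fluorescence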
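Sfp 15 nM + cpd, 15 min RT; start w/ rhodamine-CoA 5 uM, BHQ-2-YbbR 12.5 uM (final); 50 mM Hepes pH 7.6, 10 mM MgCl2, 0.01% NP-40, 0.01% BSA; read 525/598 nm at 0 and 30 min.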
JMJD2E inh: blocks human JMJD2E demethylase activity. B2RXH2. JMJD2E catalytic domain, FDH-coupled NADH fluorescence (FDH is formaldehyde dehydrogenase). Potency, µM (top dose mostly 57.1 µM), actives largely listed as inhibitors. 1.6% of 230,000 active; active means well fitted inhibition curve with a large enough effect, not every such curve was filed as active; inconclusive means small, poorly fitted or top-dose-only effect, or another doubt; inactive means no such curve, though single readings can be large or run the other way; further: nearly all actives have a fitted effect of over 50% in size
Target sequence (B2RXH2 1-337 limits assumed): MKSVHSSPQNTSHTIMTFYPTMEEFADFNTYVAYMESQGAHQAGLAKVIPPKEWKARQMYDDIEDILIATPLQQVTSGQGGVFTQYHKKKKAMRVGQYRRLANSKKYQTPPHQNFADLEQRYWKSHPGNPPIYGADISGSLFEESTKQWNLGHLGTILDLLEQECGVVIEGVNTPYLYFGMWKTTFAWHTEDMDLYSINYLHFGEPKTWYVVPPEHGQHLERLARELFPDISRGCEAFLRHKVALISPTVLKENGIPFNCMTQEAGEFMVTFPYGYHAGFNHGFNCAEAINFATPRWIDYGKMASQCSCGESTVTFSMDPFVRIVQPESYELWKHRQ
IMPase Li inh: membrane-permeable IMPase blocker, potentiated with lithium; CHO-M1 cells, IP1 TR-FRET (IP-One), carbachol + lithium; Potency, µM (doses to about 59.4 µM), usual class: inhibitors; AID 1457; 0.35% of 210,000 active;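 further: IP1 builds up when IMPase is blocked and the TR-FRET signal falls; nearly all actives have a fitted effect of over 50% in size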
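Readout is a homogeneous TR-FRET IP1 immunoassay (Ex 320, Em 665 and 620), where raised cytosolic IP1 lowers signal. Cells were CHO-M1 treated 30 min at 37C with test compounds plus a little lithium; AC50 values came from Hill-equation fitting.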
GCN5L2 inh: blocks human GCN5L2 histone acetyltransferase. Q92830. GCN5L2 HAT assay, ThioGlo1 CoA-SH fluorescence. Potency, µM (titrated, usually from 58.9 µM), actives largely listed as inhibitors. 0.21% of 390,000 active
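ThioGlo1-coupled HAT assay: 20nM GCN5L2, 70uM acetyl-CoA, 75uM H3(1-25) peptide, pH 7.5. Fluorescence read at 340/540nm at start and after 20 min at room temperature.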
Epigenetic reg: epigenetic control regulation, reporter derepression; 0.2% of 280,000 active; AID 1865; Potency, µM (top dose mostly 53.9 µM), hits mostly activators; murine LDR cells, GFP reporter derepression, 30 h; further: nearly all actives have a fitted effect of over 60% in size
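GFP-positive cell count by laser-scanning cytometry (objects 20–120 um) after 30 h, 37 C compound exposure of murine LDR cells; reporter is CMV-GFP integrated at a silenced locus, inducible by HDAC or DNMT inhibitors.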
NPSR antag: neuropeptide S receptor (human) antagonism, cAMP; Q6W5P4; CHO-NPSR cells, cAMP TR-FRET, antagonist mode; Potency, µM (titrated, usually from 38.3 µM), usual class: inhibitors; 1% of 220,000 active; AID 1461; further: nearly all actives have a fitted effect of over 50% in size
Target sequence (Q6W5P4 whole entry, looked up): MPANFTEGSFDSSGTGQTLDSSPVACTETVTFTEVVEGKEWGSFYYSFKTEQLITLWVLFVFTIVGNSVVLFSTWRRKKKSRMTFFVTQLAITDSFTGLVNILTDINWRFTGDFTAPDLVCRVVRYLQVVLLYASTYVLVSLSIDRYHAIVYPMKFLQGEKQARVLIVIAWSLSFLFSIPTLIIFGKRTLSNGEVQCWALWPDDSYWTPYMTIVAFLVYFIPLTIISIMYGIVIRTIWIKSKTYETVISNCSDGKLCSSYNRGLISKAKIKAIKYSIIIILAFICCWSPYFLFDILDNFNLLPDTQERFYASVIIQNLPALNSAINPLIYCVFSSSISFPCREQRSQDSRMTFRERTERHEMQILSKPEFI
Numbers stand for hits; . = inactive; ? = inconclusive; / = no result given; ! = not confirmed by another sample; [ ] = another dose, or the depositor's remark. Hits are enriched below; roughly 3.6% of the tested compounds scored in any of these assays. Unless noted, the call rests on the fitted dose curve; in most records, active means well fitted curve in the direction sought with a large enough effect; inconclusive means small, poorly fitted or top-dose-only effect, or another doubt; inactive means no such curve, though single readings can be large; an effect the other way counts as inactive or inconclusive.

SMILES	Sfp PPTase inh	JMJD2E inh	IMPase Li inh	GCN5L2 inh	Epigenetic reg	NPSR antag
O=C(N/N=C/c1ccccn1)c1cc(-c2ccc(Br)cc2)nc2ccccc12	.	?	/	.	?	.
COC(=O)CC1c2ccccc2C=C(/C=C/c2ccc3c(c2)OCO3)N1C(=O)OC (centres undefined)	.	?	.	/	/	/
CCCC(=O)Nc1sc2c(c1C#N)CCCCC2	.	.	.	.	.	.
COCc1cc(C)nc2sc(C(=O)N3CCCC3)c(N)c12	?	.	.	.	.	.
CCn1c(SCC(=O)c2ccc3c(c2)Cc2ccccc2-3)nnc1-c1ccc(N)cc1	79.4µM	.	.	.	.	.
Cc1ccc(C)c(CSc2cn(CC(=O)N3CCCC3)c3ccccc23)c1	/	/	/	.	.	/
COc1ccc(NC(=S)NCCCN2CCCC2)cc1Cl	20µM	.	.	.	.	.
COc1cccc(NC(=O)Cn2cc(S(=O)(=O)Cc3ccccc3F)c3ccccc32)c1	/	/	/	.	.	/
COc1cccc(-c2ccc3c(N)c(C(=O)Nc4ccc(C)c(F)c4)sc3n2)c1	/	/	/	25.1µM	.	/
CC(c1ccccc1)n1c(-c2cccs2)nc2c(c(=O)c3ccccc3n2C)c1=O (centres undefined)	79µM	.	/	.	.	.
Cc1ccc(C)c(N(CC(=O)Nc2ccccc2C(=O)NCc2ccco2)S(=O)(=O)c2ccccc2)c1	.	4µM	.	.	.	.
O=c1cc2oc3cc(O)c(O)cc3c(-c3ccccc3[N+](=O)[O-])c-2cc1O	35.5µM	/	/	.	/	/
COc1cc(C2c3c([nH]c(=O)[nH]c3=O)Nc3ccc4ccccc4c32)ccc1O (centres undefined)	?	?	.	.	.	.
CCc1ccc(CN(C)C(=O)CCc2nc3ccccc3n(-c3ccc(OC)cc3)c2=O)cc1	.	.	.	.	.	.
CC(C)C1O[C@H](/C=C\c2ccccc2)OCC1(C)C (some centres undefined)	/	/	.	/	/	/
COc1cc(C(=S)N2CCCCC2)ccc1O	44.7µM	.	.	.[0.501 µM]	.	.
COc1ccc(-c2nc3cnc(OC)nc3n(-c3ccccc3)c2=O)cc1	.	/	.	.	/	/
Cc1cc(C)c2cc(C#N)c(N3CCCC3)nc2c1	45µM	?	.	.	.	.
Cc1ccc(/C=N/n2c(-c3ccc(Cl)cc3)n[nH]c2=S)o1	.	.	/	.	.	.
O=C(OCn1ncc(Br)c(Br)c1=O)c1ccccc1Cl	.	.	?	.	.	2.5µM
O=C1CC[C@@H](C(=O)N[C@@H](Cc2cnc[nH]2)C(=O)N[C@@H](Cc2c[nH]c3ccccc23)C(=O)N[C@@H](CO)C(=O)N[C@@H](Cc2ccc(O)cc2)C(=O)O)N1	.	/	/	.	/	/
COCCn1c(N/N=C(C)/C=C/c2ccccc2)nc2c1c(=O)[nH]c(=O)n2C	39.8µM	?	.	.	.	.
Cc1ccc(/C=N/Nc2nc(C(C)(C)C)cs2)o1	50.1µM	.	.	.	.	.
N#Cc1ccc(CSc2nnc(-c3ccccc3)n2Cc2ccco2)cc1	.	.	.	.	.	.
Cc1cccc(NC(=S)NNC(=O)c2ccccc2Br)c1	.	.	.	.	.	.
SMILES	Sfp PPTase inh	JMJD2E inh	IMPase Li inh	GCN5L2 inh	Epigenetic reg	NPSR antag
CC(=O)C1CCC2C3CC(C)C4=CC(=O)CC[C@@]4(C)C3C(O)C[C@@]12C (some centres undefined)	.	.	.	.	.	/
COCCCN1C(=O)C(=O)/C(=C(/O)c2ccc(OC(C)C)c(C)c2)C1c1ccncc1 (centres undefined)	.	.	10µM	.	.	.
NCC1OC(n2cnc3c(=O)[nH]c(N)nc32)C(O)C1O (centres undefined)	.	?	.	.	.	/
c1ccc2c3c([nH]c2c1)[C@@H]1[C@H]2CC[C@H]([C@H]4CCCN[C@H]42)N1CC3	.	?	.	.	.	/
CC(C)N(C(=O)CSc1nc2ccccc2n1-c1ccccc1)C(C)C	79µM	.	.	.	.	?
O=C(O)CN1C(=O)C2C3CC(C2C1=O)C1C(c2ccc(F)cc2)c2sc(=O)[nH]c2SC31 (centres undefined)	44.7µM	.	.	.	.	.
Cc1nc(-c2ccccc2)sc1CCNC(=O)c1ccco1	/	/	/	.	.	/
CCCCN1C(=O)c2[nH]nc(-c3ccccc3O)c2C1c1ccc(OCc2ccccc2)cc1 (centres undefined)	/	/	/	.	?	/
CCOC(=O)/C(=C/c1ccc(OC(=O)c2ccccc2)cc1)C(C)=O	?	7.9µM	.	.	?	.
CCOC(=O)CNC(c1ccccc1)c1cc(Br)ccc1NC(=O)CCN1CCOCC1 (centres undefined)	15.8µM	.	.	.	.	.
C/C=C/C=C\C(=O)Nc1cccc(C2=NOC3(C2)C[C@H](C(N)=O)N(C(=O)CC#N)C3)c1 (some centres undefined)	13µM	?	/	.	.	.
Cc1c(C(=O)O)sc(=S)n1-c1ccc(Cl)cc1	.	.	.	.	.	.
O=C1CC(c2nnc(Cc3ccc(F)cc3Cl)o2)CN1c1ccccc1 (centres undefined)	/	/	/	.	.	/
O=C(N/N=C\C=C\c1ccco1)c1cncc(Br)c1	40µM	.	/	.	.	.
O=C1C(NS(=O)(=O)c2cccs2)=C(N2CCN(c3cccc(C(F)(F)F)c3)CC2)C(=O)c2ccccc21	.	.	.	?	.	10µM
Cc1ccc(NC(=O)c2ccco2)c(NC(=O)c2ccccc2)c1	.	/	/	.	/	/
COc1ccc(C2c3sc(=O)[nH]c3SC3C4CCC(C4)C23)cc1OC (centres undefined)	.	.	.	.	.	7.94µM
COc1ccc(C2C(C(=O)c3ccco3)=C(O)C(=O)N2c2nnc(C)s2)cc1OC (centres undefined)	.	/	/	.	/	/
O=c1c2ccccc2nc(N/N=C/c2c(O)ccc3ccccc23)n1O	40µM	11µM	.	.	.	.
S=c1[nH]nc(-c2cc(-c3ccccc3)n[nH]2)n1/N=C/c1ccc(Br)s1	25µM	.	/	.	.	.
O=[N+]([O-])c1ccc(O)c(-c2nn[nH]n2)c1	.	0.398µM	.	.	.	.
CN(C)CCN1C(=O)C(O)=C(C(=O)c2cc3ccccc3o2)C1c1ccccn1 (centres undefined)	.	?	?	.	.	.
CCCCNc1nc(Oc2ccc(=O)n(-c3ccccc3)n2)nc(N(CC)CC)n1	/	/	/	.	.	/
Cc1ccc(S(=O)(=O)N2CCN(CC(=O)N/N=C/c3ccc(C)o3)CC2)cc1	.	.	.	.	.	.

Compound activity deposited in PubChem BioAssay by National Center for Advancing Translational Sciences (NCATS).
